These results are taken from PubChem BioAssay AID1159537 (DiRusso Lab, Biochemistry Department, University of Nebraska, 2015).

The structures appear in SMILES notation. The whole screen tested about 44,000 compounds, of which about 370 (0.84%) were called active. How the calls were made is not given here. The entries come from a sample that favours actives as a whole.

The assay can be described thus: compounds raising algal triacylglycerol storage – qHTS, Chlamydomonas reinhardtii, primary screen (AID 1159537).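 Further: hits raise Nile Red signal meaning more stored TAG.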 The settings on record: Chlamydomonas reinhardtii TAG, Nile Red fluorescence, 72 h; screened at 10 µM (by protocol).
`O=C(NCCCN1CCOCC1)c1ccccc1Br`: the compound was classed as inactive.

Regarding `Clc1ccc(OCCN2CCCCCC2)cc1`, the call was inactive.

Regarding `O=C(c1cccc([N+](=O)[O-])c1)c1ccc2c(c1)C(=O)N(c1nccs1)C2=O`, the compound was classed as inactive.

For the compound `CC(C)COc1ccc(C(=O)Nc2ccc([N+](=O)[O-])cc2Cl)cc1`, the compound was classed as inactive.

For `CCOc1ccc(N2C(=O)CC(SCC(=O)Nc3ccc(F)cc3)C2=O)cc1` (stereo not given), the call was inactive.

On to `COc1ccccc1CNC1CCC(C)C1` (stereo not given), for which the outcome was inactive.

On to `O=C(CCCc1ccccc1)Nc1cccc(Cl)c1`, for which the call was inactive.

Turning to `CNC(=O)CN(c1ccc(F)cc1)S(C)(=O)=O`, the result was inactive.

For the compound `CNC(=O)C(=O)NCCc1ccccc1`, the compound was called inactive.

Consider `CCN(CC)CCCOc1ccc(C)cc1[N+](=O)[O-]`, for which the result was inactive.

For the compound `Cc1cc(OCCN2CCOCC2)nc(NCc2ccccc2)n1`, the result was inactive.

`CCOc1ccc(C(=O)NCCc2ccc(F)cc2)cc1`: the call was inactive.

`CC(=O)N1CCN(Cc2c(Cl)cccc2Cl)CC1`: the compound was called inactive.

Turning to `COc1ccc(S(=O)(=O)N2CCN(c3ccccc3F)CC2)cc1OC`, the compound was classed as inactive.

`Cc1nc(-c2c[nH]c3ccccc23)cs1`: the compound was classed as inactive.

As to `O=C1C(=O)N(c2ccccc2)C(c2ccccc2[N+](=O)[O-])C1=C(O)c1ccccc1` (stereo not given), the result was inactive.

Consider `CCc1cccc(C)c1NC(=O)c1cc(OC)cc(OC)c1`, for which the compound was called inactive.

For the compound `O=C(O)Cn1c2ccccc2c2cc([N+](=O)[O-])ccc21`, the call was inactive.

Consider `O=C(COc1ccc(F)cc1)NCc1ccco1`, for which the compound was classed as inactive.

Take `O=C(c1ccc(C#CC2(O)CCCCC2)cc1)N1CCN(c2ccccc2Cl)CC1`: the compound was called inactive.

On to `Cc1ccc(C(=O)Nc2cccc(O)c2)cc1S(=O)(=O)N1CCC(C)CC1`, for which the result was inactive.

On to `CC(=O)Nc1ccc(CN2CCN(c3ccc(C(C)=O)cc3)CC2)cc1`, for which the compound was classed as inactive.

With `Cc1cc(C)c2nc(C)cc(Nc3ccc4c(c3)OCCO4)c2c1`, the outcome was inactive.

For `CCC(=O)Nc1ccccc1C(=O)N1CCN(Cc2ccccc2)CC1`, the compound was called inactive.

In the case of `O=C(Nc1cccc(Cl)c1)Nc1ccccn1`, the result was inactive.

With `COc1ccc(CSc2nnc(-c3ccc(Cl)cc3Cl)o2)cc1[N+](=O)[O-]`, the call was inactive.

Regarding `O=C(Nc1cccc(F)c1)N1CCN(c2ccccc2F)CC1`, the result was inactive.

For `CC(=O)NC1=C(N2CCN(Cc3ccccc3)CC2)C(=O)c2ccccc2C1=O`, the compound was called active.

In the case of `O=C(COc1ccc(Br)cc1)Nc1ccc(N2CCOCC2)cc1`, the result was inactive.

In the case of `Clc1ccc(OCCCCN2CCOCC2)c(Br)c1`, the outcome was active.

As for `Cc1cc(=O)[nH]c(SCc2ccc(Cl)cc2)n1`, the result was inactive.

Turning to `Cn1c(SCC(=O)Nc2cccc([N+](=O)[O-])c2)nc2ccccc21`, the call was inactive.

Regarding `COc1cc(C(=O)Nc2sc3c(c2C(N)=O)CCC3)cc(OC)c1OC`, the call was inactive.

For `COc1ccc(C2C(=C(O)c3ccc(C)cc3)C(=O)C(=O)N2c2ccccn2)cc1` (stereo not given), the compound was called inactive.

For `O=C(NCCc1ccc(F)cc1)C1CC(=O)N(c2ccccc2)C1` (stereo not given), the outcome was inactive.

Regarding `Cc1ccc(NS(=O)(=O)c2ccc(C(C)(C)C)cc2)cn1`, the compound was classed as inactive.

On to `CC(=O)Nc1ccc(CN2CCOCC2)cc1`, for which the result was inactive.

Regarding `CCCC1CCc2c(sc(NC(=O)C3C4C=CC(C4)C3C(=O)O)c2C(N)=O)C1` (stereo not given), the result was inactive.

Consider `CCOc1ccc(NC(=O)Nc2nnc(Cc3ccc(OC)cc3)s2)cc1`, for which the compound was classed as inactive.

Take `COc1ccccc1N1CCN(S(=O)(=O)c2cccc3cccnc23)CC1`: the call was inactive.

For `NC(=O)c1sc2cc([N+](=O)[O-])ccc2c1Cl`, the call was inactive.

On to `O=[N+]([O-])c1ccc(S(=O)(=O)Nc2cc(Cl)ccc2O)cc1`, for which the compound was called inactive.

Consider `Cc1ccc(C(C)C)c(OCC(O)CN2CCCC(C)C2)c1` (stereo not given), for which the compound was called inactive.

For the compound `CCN(CC)CCC(=O)c1ccc(C(C)C)cc1`, the outcome was inactive.

For `c1ccc(CCc2nc(-c3ccncc3)no2)cc1`, the compound was classed as active.

`O=C(Nc1ccccc1)N1CCN(Cc2ccccc2)CC1`: the outcome was inactive.

For the compound `C(=C\c1ccccc1)/CN1CCN(CC2CCCCC2)CC1`, the outcome was active.

Turning to `COc1ccc(C(O)=C2C(=O)C(=O)N(CCN3CCOCC3)C2c2ccncc2)cc1C` (stereo not given), the compound was called inactive.

Turning to `COc1cc(C=O)cc(Br)c1OCc1ccccn1`, the compound was called inactive.

Regarding `COc1ccc(CC(=O)NC(c2ccccc2)c2ccccc2)cc1OC`, the call was inactive.

Regarding `O=[N+]([O-])c1ccccc1/C=C/CN1CCN(C/C=C/c2ccccc2)CC1`, the outcome was inactive.

Regarding `O=C(Nc1cccc(Cl)c1Cl)c1ccc(I)o1`, the outcome was inactive.

Take `CC(=O)Nc1ccc(NC(=O)c2ccc(F)cc2)cc1`: the outcome was inactive.

As for `O=C(Cc1ccc(Cl)cc1)N1CCN(c2ccc(Cl)cc2[N+](=O)[O-])CC1`, the outcome was inactive.

For the compound `N#CC1=C(SCc2ccccc2)NC(=O)CC1c1ccc(Br)cc1` (stereo not given), the call was inactive.

As to `CC(C)(C)C1CCC(NCc2ccncc2)CC1` (stereo not given), the call was active.

Consider `O=C(O)c1sc2cc(F)ccc2c1Cl`, for which the compound was called inactive.

Take `CCc1ccc(N2CC(C(=O)NC(C)CC)CC2=O)cc1` (stereo not given): the compound was classed as inactive.

For the compound `CC(=O)c1ccc(N2CCN(C(=O)c3c(F)c(F)cc(C)c3Cl)CC2)c(F)c1`, the compound was classed as inactive.

Consider `CC(C(=O)NCc1ccncc1)N(c1ccccc1)S(C)(=O)=O` (stereo not given), for which the result was inactive.

For the compound `CCCc1ccc(OCC(O)CN2CCN(CCO)CC2)cc1` (stereo not given), the compound was classed as inactive.

For `CCc1ccc(NC(=O)Nc2ccccc2)cc1`, the compound was called inactive.

For the compound `O=C(Nc1ccc(OCC(=O)N2CCOCC2)cc1)c1cc(F)c(F)cc1Cl`, the result was inactive.

As to `CC1(C)Cc2ccccc2/C(=C(\C#N)C(=O)Nc2cccc([N+](=O)[O-])c2)N1`, the outcome was inactive.

As for `O=C1CC(N2CCN(c3ccccc3O)CC2)C(=O)N1c1ccc(Br)cc1` (stereo not given), the outcome was inactive.

With `NC(=O)CCSc1ccc(Cl)cc1`, the result was inactive.

For the compound `CCC1CCC(N2CCN(CC)CC2)CC1` (stereo not given), the call was active.

With `COc1cc(/C=C(\C#N)c2nc3ccc(C)cc3[nH]2)c(Br)cc1O`, the result was inactive.

For `O=C1CC(N2CCc3ccccc3C2)C(=O)N1c1ccc([N+](=O)[O-])cc1` (stereo not given), the compound was classed as active.

Consider `COc1ccccc1OCCNc1cc(N2CCOCC2)ccc1[N+](=O)[O-]`, for which the call was inactive.

Take `Cc1cccc(NC(=O)C(=O)NC(C)c2ccccc2)c1` (stereo not given): the call was inactive.

Consider `COc1ccccc1CN(C)C1CCN(C)CC1`, for which the call was inactive.

With `Clc1ccc(OCCOCCN2CCCC2)c(Br)c1`, the call was active.

With `CN1CCN(C(=O)c2sc3cc(Cl)ccc3c2Cl)CC1`, the result was active.

As to `CCn1c2c(c3cc([N+](=O)[O-])ccc31)CCCC2=O`, the compound was called inactive.

With `CCc1ccc(OCC(=O)Nc2ccc(F)cc2)cc1`, the outcome was inactive.

Take `CC(=O)NS(=O)(=O)c1ccc(NC(=O)C2C3C=CC(C3)C2C(=O)O)cc1` (stereo not given): the result was inactive.

Turning to `O=C(/C=C/c1ccc(-c2ccccc2Cl)o1)c1ccco1`, the compound was called inactive.

`Clc1ccc(OCc2nc(-c3cccnc3)no2)c(Cl)c1`: the outcome was inactive.

For `NC(=O)CN(Cc1ccccc1Cl)S(=O)(=O)c1ccc(Cl)cc1`, the compound was called inactive.

`CCOC(=O)N1CCN(C2CCN(CC)CC2)CC1`: the outcome was inactive.

In the case of `CN(C)CCNC(=O)c1ccc(Cl)cc1`, the compound was classed as inactive.

As to `Cc1ccc(C(=O)c2ccc(N3CCN(C)CC3)c([N+](=O)[O-])c2)cc1`, the call was active.

Consider `Cc1nnc(NC(=O)CSc2nnnn2-c2ccc(Cl)cc2)s1`, for which the call was inactive.

`CCOc1ccccc1C(=O)Nc1ccc([N+](=O)[O-])cc1OC`: the outcome was inactive.

For the compound `COc1ccc(-c2cc(C(=O)Nc3cccnc3)c3ccccc3n2)cc1`, the compound was classed as inactive.

Turning to `OCCN1CCN(C2CCN(Cc3ccc(Cl)cc3)CC2)CC1`, the outcome was inactive.

For the compound `O=C(Nc1cccnc1)c1cccc(C(=O)Nc2cccnc2)c1`, the call was inactive.

`Fc1ccccc1OCCN1CCCC1`: the call was inactive.

With `O=C(NCc1ccncc1)C(=O)NCc1ccco1`, the outcome was inactive.

With `CC(C)c1ccc(OCC(=O)N2CCCC2)cc1`, the compound was classed as inactive.

With `O=C(c1ccc(CN2CCOCC2)cc1)N(Cc1ccccc1)Cc1ccccc1`, the compound was classed as active.

For the compound `C=CCn1c(=O)c(C2=NS(=O)(=O)c3ccccc3N2)c(O)c2ccccc21`, the compound was called inactive.

Turning to `OCCN(Cc1ccccc1)Cc1ccc(-c2ccccc2)cc1`, the compound was called inactive.

With `CS(=O)(=O)N1CCN(c2ccc(C(=O)NC3C4CC5CC(C4)CC3C5)cc2[N+](=O)[O-])CC1` (stereo not given), the result was inactive.

With `Cc1ccccc1N(C(F)F)S(=O)(=O)c1cc([N+](=O)[O-])ccc1C`, the call was inactive.

As to `COc1ccc(OC)c(NC(=O)CC2CCCCC2)c1`, the outcome was inactive.

On to `COc1ccc(Nc2nc(Nc3ccc(OC)cc3)nc(N3CCNCC3)n2)cc1`, for which the compound was classed as inactive.

Regarding `COC(=O)NC(c1ccc(Br)cc1)C(Cl)(Cl)Cl` (stereo not given), the result was inactive.

On to `Cc1cccc(NC(=O)c2ccc(Cl)c(Cl)c2)c1C`, for which the compound was classed as inactive.

For the compound `Cc1ccccc1-c1nc(-c2ccncc2)no1`, the outcome was inactive.

Take `CC1CCCN(CCCCOc2ccccc2F)C1` (stereo not given): the call was inactive.

`CC1=C(C(=O)Nc2ccc(C)cn2)C(c2cccc(Cl)c2Cl)C2=C(CCCC2=O)N1` (stereo not given): the result was inactive.

As for `COc1ccc(C(=O)N2CCC(C(=O)Nc3ccc(OCc4ccccc4)cc3)CC2)cc1`, the compound was classed as inactive.

Regarding `CC(=O)c1nc2cc([N+](=O)[O-])ccc2n1Cc1ccccc1`, the outcome was active.

For `CC(=O)c1cc2c(cc1NC(=O)c1ccccc1Cl)OCCO2`, the compound was classed as inactive.

Consider `Cc1cc(OCCCCN2CCOCC2)ccc1C(C)C`, for which the result was active.

Regarding `O=C(Cc1ccc(F)cc1)NCc1ccncc1`, the result was inactive.

For the compound `CC(=O)c1ccc(NC(=O)COc2ccc(Br)c(C)c2)cc1`, the compound was called inactive.

In the case of `CN(C)CCCn1cnc2ccccc21`, the compound was called inactive.
